In publication PMC7819943, “Rice protein-binding microarrays: a tool to detect cis-acting elements near promoter regions in rice”:
Whole data set: some 68,000 sequences, median “fluorescence intensity (a.u.)” near 9,100, cut for the highest 2% near 16,000. The full list was thinned out, with the highest values kept by preference.

Target: OsWRKY34 (Oryza sativa, UniProt Q0JBA9 1-250)
Experiment: protein-binding microarray (RPBM); PBS, 2% BSA, 51.3 ng/ul salmon testes DNA, 50 uM zinc acetate, 200 nM TF, 25 C, 1 h; high values mean tight binding
Details: protein: recombinant; tags: N-terminal polyhistidine and DsRed monomer fusion (pET32a); label: CyDye5-dUTP incorporated in the synthesized complementary strand; 3' TTTTT single-stranded linker to array surface; dsDNA, one strand shown
Method in brief: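 Polyhistidine-tagged DsRed fusions of transcription factors, joined at the N-terminus, were expressed in E. coli BL21-CodonPlus and isolated on Ni–NTA. They were incubated at 200 nM for 1 h at 25 °C on a custom Agilent array, double-stranded and BSA-blocked, in PBS with 2% BSA, salmon testes DNA and 50 µM zinc acetate. The binding signal is per-feature fluorescence intensity (arbitrary units) read on an Axon 4000B scanner after washing.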

OsWRKY34, sequence (Q0JBA9 entry or part of it): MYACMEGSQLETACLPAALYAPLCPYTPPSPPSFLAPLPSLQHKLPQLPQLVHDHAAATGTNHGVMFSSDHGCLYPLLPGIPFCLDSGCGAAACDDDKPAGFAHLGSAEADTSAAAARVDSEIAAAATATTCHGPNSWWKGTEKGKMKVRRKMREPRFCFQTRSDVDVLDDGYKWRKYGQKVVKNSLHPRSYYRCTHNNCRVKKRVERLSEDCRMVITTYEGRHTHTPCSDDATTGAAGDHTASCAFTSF

Sequence | binding signal
AGCCAGCCCAAAAGCCACGCCGTCCACTCCATCTCCGCCTCGGAGTCACCTAGTGCAG | 8440 fluorescence intensity (a.u.)
CCCTCCGCTGAGGTTGCGGTTGATGATCTTTCATCAGTGACGGAGTCACCTAGTGCAG | 8590 fluorescence intensity (a.u.)
ACCATCCAGCGCGTAACCGATTCCCTGTACATTCGGCCGCCGGAGTCACCTAGTGCAG | 9080 fluorescence intensity (a.u.)
GTTGGGGAGAAGGGGTGGTAAAATTTCTGGTATTATGGTTCGGAGTCACCTAGTGCAG | 11700 fluorescence intensity (a.u.)
GACAGCGTGAATTCGAGGGATTTCTTGGCTGGTTTGGTTGCGGAGTCACCTAGTGCAG | 10100 fluorescence intensity (a.u.)
AGTTATTTATTTTGTTGTGGTTTGTTTTATAGTTAAAGGTCGGAGTCACCTAGTGCAG | 10100 fluorescence intensity (a.u.)
TAAGACGAATGGTCAAACATGTAAGAAAAAGTCAACGGTACGGAGTCACCTAGTGCAG | 12900 fluorescence intensity (a.u.)
CGAACCAAGACAAGAAAATAGAACCATCCTATCTATCAGGCGGAGTCACCTAGTGCAG | 11500 fluorescence intensity (a.u.)
CTAGCTCACACACAATTGCATACACCTAGCTCAAAAGCCTCGGAGTCACCTAGTGCAG | 9080 fluorescence intensity (a.u.)
TCATAATGCATCAATCTATTACTTTAGCTATCTATTTATACGGAGTCACCTAGTGCAG | 9530 fluorescence intensity (a.u.)
ACTCCCTCCGTATTTTAATATATGACGCCGTTGACTTATTCGGAGTCACCTAGTGCAG | 13800 fluorescence intensity (a.u.)
CCACTCACTCTGTGTTTCACTTGCTGCCTTTCAGTTGCAACGGAGTCACCTAGTGCAG | 8820 fluorescence intensity (a.u.)
TCAGCTATCATAGTCTTCTAGAATGCTCTTCTTGTCAGATCGGAGTCACCTAGTGCAG | 8220 fluorescence intensity (a.u.)
CTCGGCCAAAAAGAGATATCCCTTTCGCGCTCATCTTATCCGGAGTCACCTAGTGCAG | 9980 fluorescence intensity (a.u.)
ATGGGTTGGGACTGTCCTGGTGCGCGATTACTAACGTGGACGGAGTCACCTAGTGCAG | 8790 fluorescence intensity (a.u.)
GAGGAGGTGGTGGCGCGGCGTTCTTGGGGCTGGAGAGGGTCGGAGTCACCTAGTGCAG | 8790 fluorescence intensity (a.u.)
CACACCTCGCCGCTCTTCCCGGCCTCCACCCGCCGCCCTTCGGAGTCACCTAGTGCAG | 8510 fluorescence intensity (a.u.)
ATTGAGATAGAGGGAGTGGTTGGGATGGTGAAGTTGCTATCGGAGTCACCTAGTGCAG | 9450 fluorescence intensity (a.u.)
GTTACATTCTTGTTCAGTCCTCACTACTCATCCCTACAATCGGAGTCACCTAGTGCAG | 11500 fluorescence intensity (a.u.)
TCGGAGTGGGGAGATGGTGTCGGGGTGCTGGGTTTCCGGGCGGAGTCACCTAGTGCAG | 13100 fluorescence intensity (a.u.)
TTATTGTTTTTATTGTCTTTTTTTCTTTATATTTCCAAAACGGAGTCACCTAGTGCAG | 11400 fluorescence intensity (a.u.)

Sequence | binding signal
TCAGTGTCGGCCGCGATGTCTTTGCAGCTTTGCTGGTTTTCGGAGTCACCTAGTGCAG | 8090 fluorescence intensity (a.u.)
ATCTCTAATTCTATTGGGTGCATGTATTGTACTATTTATTCGGAGTCACCTAGTGCAG | 9280 fluorescence intensity (a.u.)
AAGAGGGCGCGGGTGGCGGGGATGGGCGAGGGGAAGGCGGCGGAGTCACCTAGTGCAG | 17700 fluorescence intensity (a.u.)
CGCTGTTGACTTTTTTAAAAATGTTTGACCGTTCATCTTACGGAGTCACCTAGTGCAG | 33600 fluorescence intensity (a.u.)
CTCGCTCACTCGGTCAGCTGCACACACACTGCACTTCGGCCGGAGTCACCTAGTGCAG | 9820 fluorescence intensity (a.u.)
GTTAGGCATGCTGCTTGTTTATTTTTTTTCAAGTTGAGAACGGAGTCACCTAGTGCAG | 8140 fluorescence intensity (a.u.)
ACAAATGGTCAAACGTTGGTCGAAAAGTCAACGGCGTCATCGGAGTCACCTAGTGCAG | 13700 fluorescence intensity (a.u.)
ATGTTGCCCTTTGTTCTGCTGTTTCCTGGTTATATGGGATCGGAGTCACCTAGTGCAG | 17500 fluorescence intensity (a.u.)
GAGAGTAAGGATCAGGAGGAGGTGGAGGAGGAGGAGGATGCGGAGTCACCTAGTGCAG | 8300 fluorescence intensity (a.u.)
TCCCTCTGTTCAAAATGTTTGACACCGTTGACTTTTTAAGCGGAGTCACCTAGTGCAG | 20700 fluorescence intensity (a.u.)
TTTCTCTTTGCACCCTAGCCTCATGTTCTTCTTCTTCCTCCGGAGTCACCTAGTGCAG | 8680 fluorescence intensity (a.u.)
CACTTCTTTTCTCTATGGCGGCATCTGAATCTATGTGGATCGGAGTCACCTAGTGCAG | 9450 fluorescence intensity (a.u.)
AGTAAAGTCCATCACCGGTCCCTAAACTTGTACCGCTATGCGGAGTCACCTAGTGCAG | 8810 fluorescence intensity (a.u.)
CATATGTTTTGTTTTGCTTTGGGGCTTTTAGTAGTAGTTCCGGAGTCACCTAGTGCAG | 9460 fluorescence intensity (a.u.)
TAGGTGAGGGCGGTGCGCTTGTCGACGGGGTTGAAGGGGACGGAGTCACCTAGTGCAG | 10700 fluorescence intensity (a.u.)
CAATTATCCTCTGTGCTGTTTGACATTTTCTTGGTTAGTGCGGAGTCACCTAGTGCAG | 12000 fluorescence intensity (a.u.)
GACTGAGCTTTGTGGGTGGGTTGGTTGGTTGGTTATACAACGGAGTCACCTAGTGCAG | 30500 fluorescence intensity (a.u.)
ACAAATTTGTAGCCCGCTGCTCTTCTCTCTCATCTTTTATCGGAGTCACCTAGTGCAG | 9220 fluorescence intensity (a.u.)
GGTCTGGTTCTTCTTGATGCGAGGCTAGCTGACGTTTTTTCGGAGTCACCTAGTGCAG | 17200 fluorescence intensity (a.u.)
TTTTTGGGGTTTTCTCTTCTTGATTGATTCGTTCTTGGCGCGGAGTCACCTAGTGCAG | 13100 fluorescence intensity (a.u.)
ACAGAACGAACCACCTATACGTACGTTTTCTCTCTTTTGACGGAGTCACCTAGTGCAG | 8040 fluorescence intensity (a.u.)

Sequence | binding signal
GGGAAAGTGGTTGGCGGATATTCTTGTTTTCTTTTTTTGTCGGAGTCACCTAGTGCAG | 12500 fluorescence intensity (a.u.)
TTTTTCTTTTCTTTTTTGCTTTTGAATTGTGGGGTTGTAACGGAGTCACCTAGTGCAG | 8790 fluorescence intensity (a.u.)
TAGCAACTCCGTTCTTTTTCTTCTTTTCTCTCACTCACTCCGGAGTCACCTAGTGCAG | 8360 fluorescence intensity (a.u.)
CCCGTTGACCCAAATTTTCGTTCTCCTCACCGAGTATAGTCGGAGTCACCTAGTGCAG | 17200 fluorescence intensity (a.u.)
ATGTATGCACGATGTGAGTGTCCGTGTTTGTAATGTGTTTCGGAGTCACCTAGTGCAG | 11300 fluorescence intensity (a.u.)
TTCCCTAAATGTTTGACACCGTTGACTTTTTTTTAAACATCGGAGTCACCTAGTGCAG | 33300 fluorescence intensity (a.u.)
ATGTAAGTCATTCTAGCATTTTTTACATTCATATTGATGTCGGAGTCACCTAGTGCAG | 9380 fluorescence intensity (a.u.)
ATTTTCCTTGATTTTTTTTGTGTGTTTGGGAATTGGGATACGGAGTCACCTAGTGCAG | 12600 fluorescence intensity (a.u.)
TCACTTTTTTTTCCATTCATTGTATGATTTCTTCTATTATCGGAGTCACCTAGTGCAG | 10900 fluorescence intensity (a.u.)
ACCATGGGCGCACACGCTTCACTGCGTCTTTTTCCATCCACGGAGTCACCTAGTGCAG | 8320 fluorescence intensity (a.u.)
AATAGATCACCACATTCAATGCAGTTCTTCCGATTAAATTCGGAGTCACCTAGTGCAG | 9730 fluorescence intensity (a.u.)
CGTGGGGTGGGATCGGAAGCAGTGGAGTTGTTTTTATTATCGGAGTCACCTAGTGCAG | 16500 fluorescence intensity (a.u.)
CTAAATGTTTGACACCGTTGACTTTTTTAAATATGTTTGACGGAGTCACCTAGTGCAG | 23300 fluorescence intensity (a.u.)
TTCACTTTCACCTCGCCGTCTTGGTTGTCTTGCCGTCTTTCGGAGTCACCTAGTGCAG | 20200 fluorescence intensity (a.u.)
TCCGCTGCCTTCGATTCTTGGTAAGCCCCTAATTCTCCTTCGGAGTCACCTAGTGCAG | 8420 fluorescence intensity (a.u.)
GGAGGTGGGGATGGTGGGAGGTTTTGGTTTGGTAAAATAGCGGAGTCACCTAGTGCAG | 19800 fluorescence intensity (a.u.)
TTTGGGGTTTGAGAAGGTTGAGGAGGAGTTGGGAGGTTGACGGAGTCACCTAGTGCAG | 9580 fluorescence intensity (a.u.)
GCGGCAGGTTTCGGCGGCGGGGCGGGCGGCAGGTGTCGGCCGGAGTCACCTAGTGCAG | 20000 fluorescence intensity (a.u.)
CACAATAGACCACCCGAAACCACATCTTCAACACTTCAATCGGAGTCACCTAGTGCAG | 8530 fluorescence intensity (a.u.)
CCCACCTCCACCTCCGCCGGCCGGTACGTTTATCCACTGACGGAGTCACCTAGTGCAG | 9030 fluorescence intensity (a.u.)
AGAATTACTGCTGCTTTATTTACTTTTCTTCCATTGGTTTCGGAGTCACCTAGTGCAG | 13000 fluorescence intensity (a.u.)

Sequence | binding signal
AATTCGGGGTTTGGGGCCGCGGAGGGGTGCTTACGTGAGTCGGAGTCACCTAGTGCAG | 15100 fluorescence intensity (a.u.)
CTAACCCGCGCCCCAACCCTAGCCGCCTCCGCCCCGCCTCCGGAGTCACCTAGTGCAG | 8920 fluorescence intensity (a.u.)
CGTCCAACTTTGATCGTCCGTTTTATTTGAATTTTTTTATCGGAGTCACCTAGTGCAG | 11200 fluorescence intensity (a.u.)
CATCTTACCTTACGTCCACCGCATCTCATCCTTTGCTGTTCGGAGTCACCTAGTGCAG | 12200 fluorescence intensity (a.u.)
CGGACCCCATACACCTCCGCCCGATTCCCGACGCAAATCCCGGAGTCACCTAGTGCAG | 9260 fluorescence intensity (a.u.)
AACAGCTCTCGATCTGATCGTCCCCACACCGCACGCTGACCGGAGTCACCTAGTGCAG | 9930 fluorescence intensity (a.u.)
TAGGTAGGGTGGTGGCGGGCGGGCTCCCGCAGCCAGTGGCCGGAGTCACCTAGTGCAG | 11100 fluorescence intensity (a.u.)
CGCATATATATCTCTCTTTGCATCTGTACTCATCGAATCTCGGAGTCACCTAGTGCAG | 8640 fluorescence intensity (a.u.)
TTTTGAGTTTTTGTGTGAACTGTTTGACCACTCGTCTTATCGGAGTCACCTAGTGCAG | 8250 fluorescence intensity (a.u.)
GTCATCCTGTTTCACTGCTAGCTCTCCCTAAATTTTGAAACGGAGTCACCTAGTGCAG | 8490 fluorescence intensity (a.u.)
CGCACCACCACCACCATTTCCACGCCCCTCTCTCCATTCCCGGAGTCACCTAGTGCAG | 8680 fluorescence intensity (a.u.)
CCCCAAAATACTCGACGCTGAACTTTCCCATCAGCTAGTACGGAGTCACCTAGTGCAG | 8280 fluorescence intensity (a.u.)
ACGCTGTTGTAATTCCAGATGTTGGTCAGTAGTCATTACTCGGAGTCACCTAGTGCAG | 10700 fluorescence intensity (a.u.)
ACAATGTGACCCTATGTACAATTTACTCATATATTTTTATCGGAGTCACCTAGTGCAG | 9570 fluorescence intensity (a.u.)
TTTCATTATACATATAGTTTTACATATTTCACAAAATTTTCGGAGTCACCTAGTGCAG | 8770 fluorescence intensity (a.u.)
CCGACGCCTACTACTTCGCCCACTAGCCACGCGTGCTGCCCGGAGTCACCTAGTGCAG | 9050 fluorescence intensity (a.u.)
AACCTCAATTTTGTTTGTTTTGCCTTTTGGTTCAAATACTCGGAGTCACCTAGTGCAG | 8180 fluorescence intensity (a.u.)
GGGTGGAGGAGGTGGGGAGGCCGGCGAGACTCATGTGCGGCGGAGTCACCTAGTGCAG | 13100 fluorescence intensity (a.u.)
ATTTTACTCTTTTGACTATATTGGTTCGGTTGAAGTTTTACGGAGTCACCTAGTGCAG | 23100 fluorescence intensity (a.u.)
ATATATGTTCTCTTAGTGTCTTTATTTTTAATATTTTTAACGGAGTCACCTAGTGCAG | 8530 fluorescence intensity (a.u.)
CTGGCACTTGGCACTTGGTTAATTCCACTCACTCATCACTCGGAGTCACCTAGTGCAG | 8260 fluorescence intensity (a.u.)
